activity, negative = inhibition data for 40 compounds are collected here from PubChem BioAssay (NCATS).

Results filed as inconclusive are left out. Unmarked numbers belong to inactive results. The call rests on the fitted dose curve; in most records, active means well fitted curve in either direction with a large enough effect (not every such curve was filed as active); inconclusive means small, poorly fitted or top-dose-only effect, or another doubt; inactive means flat fitted curve, though single readings scatter.
On the % scale 0 is the no-effect control and ±100 the full control effect.

The test is described as follows: Stat Signaling Pathway (AID 446).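 Further: SIE-controlled beta-lactamase reporter measured as 460/530 nm FRET emission ratio.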 Particulars: ME-180 (cervical carcinoma) SIE beta-lactamase reporter, IL-6 stimulated, 5 h; at 17.2 µM (top of the series) unless noted. A digest of the protocol:
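ME-180 cells carrying a SIE-driven beta-lactamase reporter are stimulated with 40 pM IL-6 for 5 h at 37C in the presence of compound. The 460/530 nm FRET substrate ratio is read after 2.5 h at RT. Data are normalised to 300 pM IL-6 and to 125 nM JAK inhibitor controls.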
As to `O=C(CCC(=O)CCN1CCCCC1)CCN1CCCCC1`, the activity, negative = inhibition was 1.96%.
`O=C(NCC(F)(F)F)Nc1nnc(C(F)(F)F)s1`: the activity, negative = inhibition is -4.37%.
Regarding `Cc1nnc2n(C3CCCCC3)c(=O)c3c4c(sc3n12)COC(C)(C)C4`, the activity, negative = inhibition is 0.172%.
As to `O=C(NCc1ccco1)c1cnn2c1NC(c1ccccc1)CC2C(F)(F)F` (stereo not given), the activity, negative = inhibition is -6.74%.
For `COC(=O)Cn1cc(C(=O)OC)cc(Br)c1=O`, the activity, negative = inhibition was -0.311%.
Regarding `C=CCOc1nc2c(c(=O)n(Cc3ccc(Cl)c(Cl)c3)c(=O)n2C)n1C`, the activity, negative = inhibition was 7.85%.
The value for `Cc1cc(=O)oc(C)c1C(=O)NC1CC(C)(C)NC(C)(C)C1` was 0.837%; that for `Cc1cc(NC(CC(C)C)C(=O)O)nc(Cc2ccccc2)n1` (stereo not given) was 5.49%.
In the case of `CC(=O)C1=C(O)C(=O)N(c2ccc(S(N)(=O)=O)cc2)C1c1ccccc1F` (stereo not given), the activity, negative = inhibition is -0.593%.
With `COC(=O)CCc1c(C)[nH]c(C(=O)OCc2ccccc2)c1C` the figure was 5.36%; with `O=C(c1cccc(Cl)c1)N1CCN(C(=O)c2ccccc2F)CC1`, -11.1%.
For the compound `CN(C)CCCN(CCCNC(=O)/C=N/O)Cc1ccccc1`, the activity, negative = inhibition is 17.4%.
Regarding `CC(C)c1ccc(O)c(N)c1`, the activity, negative = inhibition was 2.34%.
The value for `CN(C)CCCOC(=O)C1c2ccccc2Oc2ccccc21` was -0.433%; that for `CCCOc1ccc(/C(O)=C2/C(=O)C(=O)N(CCN(C)C)C2c2ccc(OC)c(OC)c2)cc1` (stereo not given) was -1.07%; that for `C/C(NC(=O)c1ccccc1F)=C1\C(=O)C[C@@H]2[C@H]1C2(C)C` was -6.06%.
Turning to `CCOC(=O)NC(Nc1sc2c(c1C(N)=O)CCCC2)(C(=O)OCC)C(F)(F)F` (stereo not given), the activity, negative = inhibition is -7.59%.
As to `O=C(CCN1CCCCC1)Nc1cccc(Cl)c1`, the activity, negative = inhibition was -0.895%.
As for `CCOC(=O)CNC(=O)CNC(=O)c1ccc(OC)cc1`, the activity, negative = inhibition is 14.1%.
The value for `COC(=O)C1=C(C)N=C2SC(C)C(=O)N2C1/C=C/c1ccccc1OC` (stereo not given) was -6.43%.
Regarding `CSc1nc(N)nc(SCC(=O)CC(=O)OC(C)C)c1C#N`, the activity, negative = inhibition was -1.28%.
As to `O=C1CCC(=O)N1c1nc2n(n1)C(c1ccccc1)C=C(c1ccc(Br)cc1)N2` (stereo not given), the activity, negative = inhibition was -13.7%.
The value for `CC1(C)CC(=O)C2=C(C1)OC(N)=C(C#N)[C@@]21C(=O)N(CC(N)=O)c2ccccc21` was -18.4%; that for `CCc1cc(=O)oc2cc(C)c(CN3CCCCC3)c(O)c12` was -6.86%.
As to `COc1ccc(-n2c(=O)c3c4c(sc3n3c(C)nnc23)CC(C)CC4)cc1` (stereo not given), the activity, negative = inhibition is 10.9%.
With `CC(C)Cc1[nH]c(=O)c(C#N)c2c1COC(C)(C)C2` the figure was 2.18%.
The value for `CCCCN1C(=O)C(O)=C(C(C)=O)C1c1ccc(OC)cc1OC` (stereo not given) was -4.22%; that for `Cc1cc(C)n(CC(=O)n2c3c(c4ccccc42)CCCC3)n1` was 9.09%.
Take `CN1CCc2c(C#N)c(N3CCCCC3)nc(N3CCOCC3)c2C1`: the activity, negative = inhibition is 10.9%.
The value for `CS(=O)(=O)c1ccc2nc(NC(NC(=O)c3ccco3)(C(F)(F)F)C(F)(F)F)sc2c1` was -18.9%; that for `CCOc1ccc(-c2nc(C#N)c(N3CCN(CC)CC3)o2)cc1` was 19.7%.
As to `CCOC(=O)C1CCN(C(C)=C2C(=O)c3ccccc3C2=O)CC1`, the activity, negative = inhibition was 1.52%.
Consider `CC1CN(C2CCN(S(=O)(=O)Cc3ccccc3)CC2)CC(C)O1` (stereo not given), for which the activity, negative = inhibition is 5.06%.
For `CCCCCC1CC(CC#CCN2CCOCC2)C(=O)O1` (stereo not given), the activity, negative = inhibition is -2.28%.
Consider `COC(=O)CC1=C(C(=O)OC)C(c2cccc(OCC(N)=O)c2)C(C#N)=C(N)O1` (stereo not given), for which the activity, negative = inhibition was 6.6%.
In the case of `CNc1oc(-c2ccc(Cl)cc2)nc1C#N`, the activity, negative = inhibition is 5.14%.
With `CCCOc1ccc(/C(O)=C2/C(=O)C(=O)N(CCN(C)C)C2c2ccncc2)cc1` (stereo not given), the activity, negative = inhibition was 5.47%.
With `CN=c1sc2ccccc2n1CC(O)COc1ccccc1` (stereo not given) the figure was -0.403%; with `CCCCOc1ccc(C(=O)NCC(=O)NCC(=O)OCC)cc1`, -5.03%.
Take `Cn1c(=O)c2c(nc(NCc3ccc4c(c3)OCO4)n2Cc2ccccc2F)n(C)c1=O`: the activity, negative = inhibition is -25.4%.
